Results from PubChem BioAssay AID1159580 (chemical genetic matrix, 2015).
The campaign covered roughly 5,500 compounds. About 2,000 (36%) were called active. Not shown: some 18% with an inconclusive outcome. No stated cut-off is given here; in the data, active means normalized growth mostly below about 0.91 (no sharp cut-off); inconclusive means no clear call, values can overlap the other calls; inactive means mostly above about 0.92. The list shows a part of the results.

Assay: chemical genetic growth profiling, strain panel (AID 1159580);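 further: tested at 20 µM; growth read once vehicle control cultures reached saturation at 30 °C; 1 = growth at the plate median or of vehicle wells; lower values mean less growth of the strain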
Settings: S. cerevisiae deletion strains, growth OD

Measured: normalized growth

O=S(=O)(c1cccc2c(I)cccc12)N1CCCNCC1
inactive: locus YAL013W, strain DEP1, hits give low values 0.983 | locus YAL040C, strain CLN3, hits give low values 0.979 | locus YCL061C, strain MRC1 (second series), hits give low values 0.984 | locus YDR150W, strain NUM1, hits give low values 0.991 | locus YDR363W, strain ESC2, hits give low values 0.958 | locus YER002W, strain NOP16, hits give low values 1.01 | locus YGR078C, strain PAC10, hits give low values 0.982 | locus YGR229C, strain SMI1, hits give low values 1 | locus YJR075W, strain HOC1, hits give low values 1.01 | locus YNL128W, strain TEP1, hits give low values 1.06 | locus YNL153C, strain GIM3, hits give low values 0.927 | locus YNL175C, strain NOP13, hits give low values 0.995 | locus YNL197C, strain WHI3, hits give low values 0.986 | locus YNL224C, strain SQS1, hits give low values 1.02 | locus YOR083W, strain WHI5 (second series), hits give low values 0.932 | locus YPL241C, strain CIN2, hits give low values 0.984

C[C@]12C=CC(=O)C=C1CCC1C2[C@@H](O)C[C@@]2(C)C1CC[C@]2(O)C(=O)COP(=O)(O)O (stereo partly specified)
inactive: locus YAL021C, strain ccr4, hits give low values 1.01 | locus YAL026C, strain drs2, hits give low values 1 | locus YAL030W, strain snc1, hits give low values 1 | locus YBL061C, strain skt5, hits give low values 0.995 | locus YBR009C, strain hhf1, hits give low values 1 | locus YBR023C, strain chs3, hits give low values 0.998 | locus YBR171W, strain sec66, hits give low values 0.995 | locus YBR231C, strain swc5, hits give low values 1.01 | locus YBR279W, strain paf1, hits give low values 1.01 | locus YCL011C, strain gbp2, hits give low values 1 | locus YCL016C, strain dcc1, hits give low values 0.995 | locus YCL061C, strain MRC1, hits give low values 0.995 | locus YCL069W, strain vba3, hits give low values 1.01 | locus YCR088W, strain abp1, hits give low values 1.01 | locus YDL005C, strain med2, hits give low values 1 | locus YDL040C, strain nat1, hits give low values 0.997 | locus YDR001C, strain nth1, hits give low values 1 | locus YDR069C, strain doa4, hits give low values 0.998 | locus YDR137W, strain rgp1, hits give low values 1.02 | locus YDR159W, strain sac3, hits give low values 0.98 | locus YDR195W, strain ref2 0.954 | locus YDR297W, strain sur2, hits give low values 1 | locus YDR334W, strain swr1, hits give low values 1.01 | locus YDR335W, strain msn5, hits give low values 0.998 | locus YDR392W, strain spt3, hits give low values 0.96 | locus YEL003W, strain gim4, hits give low values 1.01 | locus YEL037C, strain rad23, hits give low values 1.04 | locus YEL061C, strain CIN8 (second series), hits give low values 0.999 | locus YER015W, strain faa2, hits give low values 0.999 | locus YER016W, strain bim1, hits give low values 0.99 | locus YER111C, strain swi4, hits give low values 0.998 | locus YER155C, strain BEM2 (second series), hits give low values 1.01 | locus YFR010W, strain ubp6, hits give low values 1.01 | locus YGL167C, strain pmr1, hits give low values 1 | locus YGL173C, strain kem1, hits give low values 1 | locus YGL227W, strain vid30, hits give low values 0.996 | locus YGL240W, strain doc1, hits give low values 0.996 | locus YGL253W, strain hxk2, hits give low values 0.995 | locus YHR013C, strain ard1, hits give low values 1 | locus YHR027C, strain rpn1, hits give low values 1 | locus YHR030C, strain SLT2, hits give low values 1.04 | locus YHR079C, strain IRE1, hits give low values 1.02 | locus YHR142W, strain chs7, hits give low values 0.999 | locus YJL092W, strain hpr5, hits give low values 0.993 | locus YJL095W, strain BCK1 (second series), hits give low values 0.994 | locus YJL095W, strain BCK1, hits give low values 0.977 | locus YJL115W, strain asf1, hits give low values 0.995 | locus YJL129C, strain trk1, hits give low values 1 | locus YJL154C, strain vps35, hits give low values 1.01 | locus YJL164C, strain tpk1, hits give low values 0.995 | locus YJL166W, strain qcr8, hits give low values 1.01 | locus YJL187C, strain SWE1, hits give low values 1.01 | locus YJR066W, strain TOR1, hits give low values 0.973 | locus YKL160W, strain elf1, hits give low values 1 | locus YKR026C, strain gcn3, hits give low values 0.984 | locus YKR091W, strain srl3, hits give low values 1 | locus YLL001W, strain dnm1, hits give low values 1 | locus YLL026W, hits give low values 0.992 | locus YLL041C, strain sdh2, hits give low values 1 | locus YLR027C, strain aat2, hits give low values 1.01 | locus YLR113W, strain HOG1, hits give low values 0.984 | locus YLR221C, strain rsa3, hits give low values 1.01 | locus YLR258W, strain gsy2, hits give low values 1 | locus YLR262C, strain YPT6 (second series), hits give low values 1.01 | locus YLR320W, strain mms22, hits give low values 1 | locus YLR342W, strain FKS1, hits give low values 0.989 | locus YLR357W, strain rsc2, hits give low values 0.983 | locus YLR370C, strain arc18, hits give low values 1 | locus YLR384C, strain iki3, hits give low values 1 | locus YML120C, strain ndi1, hits give low values 1.01 | locus YMR058W, strain fet3, hits give low values 0.996 | locus YMR125W, strain sto1, hits give low values 0.98 | locus YMR129W, hits give low values 1.01 | locus YMR205C, strain PFK2, hits give low values 0.992 | locus YMR231W, strain pep5, hits give low values 1 | locus YNL071W, strain lat1, hits give low values 1 | locus YNL183C, strain NPR1, hits give low values 0.973 | locus YNL209W, strain ssb2, hits give low values 1 | locus YNL248C, strain rpa49, hits give low values 1.02 | locus YNL322C, strain KRE1 (second series), hits give low values 1 | locus YNR049C, strain mso1, hits give low values 1.01 | locus YOR001W, strain rrp6, hits give low values 1.01 | locus YOR070C, strain gyp1, hits give low values 0.994 | locus YOR080W, strain dia2, hits give low values 0.998 | locus YOR083W, strain WHI5, hits give low values 1.01 | locus YOR106W, strain vam3, hits give low values 1.01 | locus YOR231W, strain MKK1, hits give low values 1.02 | locus YOR265W, strain rbl2, hits give low values 0.995 | locus YOR270C, strain vph1, hits give low values 1.03 | locus YOR290C, strain snf2, hits give low values 1.02 | locus YPL051W, strain arl3, hits give low values 1.01 | locus YPL078C, strain atp4, hits give low values 1 | locus YPL106C, strain sse1, hits give low values 1.01 | locus YPL240C, strain hsp82, hits give low values 0.996 | locus YPL256C, strain CLN2, hits give low values 0.997
